A number with no mark means an inactive call. The source made the active and inactive calls. The call rests on the fitted dose curve; in most records, active means well fitted curve in the direction sought with a large enough effect in the repeat runs; inconclusive means weak or mixed curves; inactive means flat fitted curve, though single readings scatter.
test: qHTS assay to test for compound auto fluorescence at 535 nm (green) in HepG2 cell free culture (AID 720686); settings: Cell-free medium, green autofluorescence 485/535 nm; series mostly up to 91.3 µM; fluorescence, % of fluorescein control: at the top concentration
Text: U.S. Tox21 Program National Center for Advancing Translational Sciences [NCATS] NIH Chemical Genomics Center [NCGC] U.S. Environmental Protection Agency [EPA] National Institutes of Environmental Health Sciences [NIEHS] National Toxicology Program [NTP] U.S. Food and Drug Administration [FDA] Tox21 Assay Overview: Compound auto fluorescence often interferes with screening of the compound library against various biological targets and signaling pathways. Some of these compounds may have fluorophoric properties. Such properties may interfere with the assay outputs resulting in false positives and/or negatives. To decrease such complications and ensure the compound activities are relevant in terms of biological response, the Tox21 10K compound library was screened for auto fluorescence. From the fluorophores used as reporter signals in our screening assays, the auto fluorescence equivalencies of compounds against three fluorophores have been evaluated: Triamterene, Fluorescein and Rose Bengal sodium for blue, green and red fluorescence, respectively. The fluorescence intensities were measured using Excitation/Emission wavelengths at 405/460nm, 485/535nm and 540/590nm for blue, green and red labels, respectively. This assay includes the green fluorescence data.
Tox21 Assay Protocol Summary: 5 uL of culture medium (MEM containing 10% FBS) per well was dispensed into black wall/clear bottom 1536-well plates using a Multidrop Combi Dispenser (ThermoFisher Scientific, Waltham, MA). After 23 nL compound or DMSO vehicle was transferred into assay plate by a pintool work station (Kalypsys, San Diego, CA), fluorescence intensities in the assay plates were measured by an Envision (PerkinElmer, Shelton, CT) plate reader using three labels for measuring blue, green and red fluorescence at […] 460, 535 and 590nm respectively.
On the % scale 0 is the no-effect control and ±100 the full control effect.

SMILES	fluorescence, % of fluorescein control	outcome
CC[N+](CC)(CCNC(=O)C(=O)NCC[N+](CC)(CC)Cc1ccccc1Cl)Cc1ccccc1Cl	0.0226% [at 46 µM]	
Nc1nc2ccc([N+](=O)[O-])cc2s1	-0.105%	
CCOC(=O)c1ccccc1C(=C1C=C(Br)C(=O)C(Br)=C1)c1cc(Br)c(O)c(Br)c1	-0.129%	
CCCCC(CC)COP(=O)(O)O (stereo not given)	0.0082% [at 95.7 µM]	
CC1(C)S[C@@H]2[C@H](NC(=O)C(c3ccccc3)S(=O)(=O)O)C(=O)N2[C@H]1C(=O)O (stereo not given in full)	-0.0955% [at 46 µM]	
Cc1ccco1	0.0403%	
Cc1c(C)c2c(c(C)c1OC(=O)CCC(=O)OCCO)CC[C@@](C)(CCC[C@H](C)CCC[C@H](C)CCCC(C)C)O2	0.0231% [at 46 µM]	
CC1=C(CC=O)C(C)(C)CCC1	-0.0521%	
CC1=C(Br)C(=O)C(Br)=C/C1=C(/c1ccccc1S(=O)(=O)O)c1cc(Br)c(O)c(Br)c1C	-0.71%	
C=CCc1ccccc1OCC(O)CNC(C)C (stereo not given)	0.0432% [at 46 µM]	
CO/N=C(/C(=O)N[C@@H]1C(=O)N2C(C(=O)O)=C(COC(N)=O)CS[C@H]12)c1ccco1		inactive
CCOC(=O)OC(C)OC(=O)[C@@H]1N2C(=O)[C@@H](NC(=O)[C@H](N)c3ccccc3)[C@H]2SC1(C)C (stereo not given in full)	0.112% [at 18.6 µM]	
C=C1CCC2CC1C2(C)C (stereo not given)	-0.0841%	
CC1(CN2CCC(n3c(=O)[nH]c4ccccc43)CC2)OCc2ccccc2-n2cccc21 (stereo not given)	-0.0219% [at 46 µM]	
C=C(C)[C@@H]1CCC2=CCC[C@@H](C)[C@]2(C)C1	0.0406%	
C=CC(=O)[O-].C=CC(=O)[O-].[Zn+2]	0.0648%	
C=Cc1ccc(S(=O)(=O)O)cc1		inactive
C/C=C(/C(=C/C)c1ccc(O)cc1)c1ccc(O)cc1	-0.0063% [at 18.6 µM]	
CCCCN1CCCC1C(=O)Nc1c(C)cc(C)cc1C (stereo not given)	0.0236% [at 46 µM]	
C=C(C)C(=O)OCCOCCOC(=O)C(=C)C	0.0899%	

SMILES	fluorescence, % of fluorescein control	outcome
O=c1cc(-c2ccccc2)oc2ccc3ccccc3c12	0.0689%	
CCOc1ccc(Cc2nccc3cc(OCC)c(OCC)cc23)cc1OCC	0.0297% [at 18.6 µM]	
Cc1ccc(OC(=O)c2ccccc2O)cc1	0.065%	
C[C@@]12CCC[C@H]1[C@@H]1CC[C@H]3C[C@@H](O)CC[C@]3(C)[C@H]1CC2	-0.0418% [at 46 µM]	
COc1cc(Nc2c(C#N)cnc3cc(OCCCN4CCN(C)CC4)c(OC)cc23)c(Cl)cc1Cl	0.148% [at 46 µM]	
CN1C(=O)c2ccccc2C1=O	-0.29%	
O=C(O)c1ccc(OCCCOc2ccc(C(=O)O)cc2)cc1	-0.0052% [at 46 µM]	
C[C@H]1c2cccc(O)c2C(O)=C2C(=O)[C@]3(O)C(O)=C(C(N)=O)C(=O)[C@@H](N(C)C)[C@@H]3[C@@H](O)[C@@H]21	0.0475% [at 46 µM]	
O=C1c2ccccc2C(=O)N1CCc1noc(-c2ccc(CN3CCCCCC3)s2)n1	0.108%	
COc1ccccc1N1CCN(CC(O)COc2cccc3ccccc23)CC1 (stereo not given)	0.0128% [at 46 µM]	
CO[C@]1(NC(=O)CSC(F)F)C(=O)N2C(C(=O)O)=C(CSc3nnnn3CCO)CO[C@H]21	0.144% [at 46 µM]	
Oc1cccc(Nc2ccccc2)c1	0.0064% [at 95.7 µM]	
CC1(C)O[C@@H]2C[C@H]3[C@@H]4C[C@H](F)C5=CC(=O)C=C[C@]5(C)[C@H]4[C@@H](O)C[C@]3(C)[C@]2(C(=O)CO)O1	-0.129% [at 18.6 µM]	
CCOC(=O)c1ccc(C#Cc2ccc3c(c2)C(C)(C)CCS3)nc1	0.0222% [at 46 µM]	
CN1C(C(=O)Nc2ccccn2)=C(O)c2sccc2S1(=O)=O	-0.0069% [at 18.6 µM]	
CCCCOc1ccc(OCCCN2CCOCC2)cc1	-0.0254% [at 18.6 µM]	
C[C@@H](O)[C@H]1C(=O)N2C(C(=O)O)=C([C@H]3CCCO3)S[C@H]12	0.25% [at 46 µM]	
CN(C(=O)CN(CCO)CC(=O)N(C)C(C)(C)Cc1ccccc1)C(C)(C)Cc1ccccc1	0.0894% [at 18.6 µM]	
O=[N+]([O-])c1ccc(O/N=C/c2cc(Br)c(O)c(Br)c2)c([N+](=O)[O-])c1	0.0439%	
OCCN1CCN(CCCN2c3ccccc3Sc3ccc(Cl)cc32)CC1	0.137% [at 18.6 µM]	
